Measurements from PubChem BioAssay.
Calls of active or inactive are those of the source.

How the values were obtained:
[1] = system: Human papillomavirus type 1a protein E7 (residues 44-93); assay: small molecules binding HPV E7 44-93 – biochemical, small-molecule microarray, residues 44-93, 635 nm fluorescence, primary screen (AID 1108); conditions: fluorescence 635 nm, higher = more signal;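 note: E7 fragment applied at 1 µg/mL in TBST for 1 h at 4 C; score combines spot fluorescence with its signal to noise ratio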
[2] = hepatitis C replication reporter changes, two-sided – Huh7 cells, luciferase reporter, HCV replication inhibitor project, primary screen (AID 1109); conditions: Huh7 HCV replicon luciferase reporter, 48 h; higher = more signal;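 note: huh7 hepatoma cells harbouring a luciferase neomycin HCV replicon reporter; luciferase luminescence as measure of HCV replicon replication; test concentration not given here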
[3] = biological target: Left-right determination factor 2 (Homo sapiens) (UniProt O00292); assay: small molecules binding LEFTY2 protein – biochemical, small-molecule microarray, 635 nm fluorescence scan, primary screen (AID 1110); conditions: higher = more signal
Left-right determination factor 2 (Homo sapiens), sequence (O00292 whole entry, looked up): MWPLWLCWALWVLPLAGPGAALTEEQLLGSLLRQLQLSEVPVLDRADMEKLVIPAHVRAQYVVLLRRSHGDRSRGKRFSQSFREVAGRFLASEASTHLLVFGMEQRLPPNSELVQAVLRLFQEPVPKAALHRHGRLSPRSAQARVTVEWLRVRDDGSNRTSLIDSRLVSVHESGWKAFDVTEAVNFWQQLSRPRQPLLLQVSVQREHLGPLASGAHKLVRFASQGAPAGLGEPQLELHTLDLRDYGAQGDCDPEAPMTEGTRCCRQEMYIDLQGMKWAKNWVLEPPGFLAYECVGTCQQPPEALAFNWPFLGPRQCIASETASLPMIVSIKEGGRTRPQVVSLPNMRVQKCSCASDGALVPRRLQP

[4] = biological target: Calmodulin-1 (Homo sapiens) (UniProt P0DP23); assay: small molecules binding calmodulin-1 with EGTA – biochemical, small-molecule microarray, Cy5-labelled CALM1, profiling panel (AID 1111); conditions: Cy5-CALM1 binding fluorescence, higher = more signal;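 note: labelled calmodulin applied in Tris saline Tween buffer holding calcium plus EGTA and DTT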
[5] = biological target: Calmodulin-1 (Homo sapiens) (UniProt P0DP23); assay: small molecules binding Ca-loaded calmodulin-1 – biochemical, small-molecule microarray, Cy5-labelled CALM1, plus calcium, artefact control for SMM control-protein annotation, profiling panel (AID 1112); conditions: Cy5-CALM1 binding fluorescence, higher = more signal;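 note: score merges spot fluorescence with signal to noise from triplicate slides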
[6] = probe aWnt5a binding to arrayed compounds – biochemical, biotinylated probe, 635/667 nm fluorescence, primary screen (AID 1113); conditions: small-molecule microarray, higher = more signal;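 note: score merges 667 nm fluorescence intensity with signal-to-noise per printed feature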
[7] = probe aShh binding to arrayed compounds – biochemical, biotinylated probe, 635/667 nm fluorescence, primary screen (AID 1114); conditions: small-molecule microarray, higher = more signal;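 note: probe is biotin-labelled aShh protein from a stem cell growth factor screen; measures binding of labelled protein to compounds printed on the slide; score merges feature fluorescence at 667 nm with signal-to-noise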
[8] = probe aNog binding to arrayed compounds – biochemical, biotinylated probe, 635/667 nm fluorescence, primary screen (AID 1115); conditions: small-molecule microarray, higher = more signal;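 note: probe is biotinylated aNog protein used at 0.15 µg/mL for 1 h at 4 C; z-score combines 667 nm fluorescence of each spot with its signal to noise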
[9] = biological target: Torsin-1A-interacting protein 1 (Homo sapiens) (UniProt Q5JTV8); assay: compound microarray binding of lysate hLAP1 – cell lysate, small-molecule microarray, COS7 lysate, 635/667 nm fluorescence, primary screen (AID 1116); conditions: 635 nm fluorescence, higher = more signal
Torsin-1A-interacting protein 1 (Homo sapiens), sequence (Q5JTV8 whole entry, looked up): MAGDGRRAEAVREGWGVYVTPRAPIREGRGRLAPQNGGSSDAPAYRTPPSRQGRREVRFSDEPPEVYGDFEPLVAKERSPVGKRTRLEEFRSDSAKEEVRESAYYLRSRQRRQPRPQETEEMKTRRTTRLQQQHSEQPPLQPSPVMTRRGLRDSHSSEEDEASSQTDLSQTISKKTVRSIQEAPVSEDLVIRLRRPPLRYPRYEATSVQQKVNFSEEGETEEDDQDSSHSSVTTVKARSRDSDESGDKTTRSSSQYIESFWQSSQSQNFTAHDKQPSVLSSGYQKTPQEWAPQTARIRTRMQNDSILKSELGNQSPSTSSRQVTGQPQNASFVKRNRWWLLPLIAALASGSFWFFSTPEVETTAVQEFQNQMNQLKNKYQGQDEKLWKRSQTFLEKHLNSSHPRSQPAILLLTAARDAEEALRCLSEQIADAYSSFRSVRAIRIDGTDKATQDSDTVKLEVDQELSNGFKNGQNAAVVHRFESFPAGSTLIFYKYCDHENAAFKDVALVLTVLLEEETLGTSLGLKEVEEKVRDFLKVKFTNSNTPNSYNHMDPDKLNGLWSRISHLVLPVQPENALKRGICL

[10] = biological target: Alpha-bungarotoxin (Bungarus multicinctus) (UniProt P60615); assay: compounds binding labelled alpha-BTX control protein – biochemical, small-molecule microarray, Alexa647 label, 635/667 nm fluorescence, artefact control for SMM control protein annotation, profiling panel (AID 1117); conditions: alpha-BTX-A647 binding fluorescence, higher = more signal
Alpha-bungarotoxin (Bungarus multicinctus), sequence (P60615 whole entry, looked up): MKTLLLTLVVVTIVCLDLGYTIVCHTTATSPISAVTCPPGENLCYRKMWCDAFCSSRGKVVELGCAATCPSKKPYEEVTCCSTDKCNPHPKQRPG

Albumin (Bos taurus) = Albumin (Bos taurus) (UniProt P02769); assay: compounds binding labelled BSA control protein – biochemical, small-molecule microarray, Alexa647 label, 635/667 nm fluorescence, artefact control for SMM control protein annotation, profiling panel (AID 1118); conditions: BSA-A647 binding, fluorescence 635 nm, higher = more signal;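 note: score merges 667 nm emission intensity and signal-to-noise per printed compound spot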
Albumin (Bos taurus), sequence (P02769 whole entry, looked up): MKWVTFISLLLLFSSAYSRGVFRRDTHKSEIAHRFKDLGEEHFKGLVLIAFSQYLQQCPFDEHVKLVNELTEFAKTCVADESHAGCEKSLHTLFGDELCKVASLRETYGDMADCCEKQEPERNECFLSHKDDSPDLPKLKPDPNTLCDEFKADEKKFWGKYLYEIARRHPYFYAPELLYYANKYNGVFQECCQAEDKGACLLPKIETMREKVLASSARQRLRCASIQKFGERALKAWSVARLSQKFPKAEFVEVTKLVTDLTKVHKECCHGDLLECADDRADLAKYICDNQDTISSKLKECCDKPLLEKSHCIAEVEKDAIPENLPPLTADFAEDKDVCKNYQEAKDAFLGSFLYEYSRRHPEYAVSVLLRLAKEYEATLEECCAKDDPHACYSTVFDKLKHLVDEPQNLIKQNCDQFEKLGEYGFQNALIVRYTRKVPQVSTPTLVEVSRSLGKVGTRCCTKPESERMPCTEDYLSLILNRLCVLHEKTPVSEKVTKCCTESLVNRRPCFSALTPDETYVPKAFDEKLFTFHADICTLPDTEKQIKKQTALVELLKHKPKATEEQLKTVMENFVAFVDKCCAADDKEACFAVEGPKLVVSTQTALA

[11] = probe aXIP binding to arrayed compounds – biochemical, NeuroSMM set, 635/667 nm fluorescence, primary screen (AID 1119); conditions: small-molecule microarray, higher = more signal, called active from +8 up or from −8 down;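 note: probe is the protein aXip251-270 applied at 1 µg/mL to compound-printed slides; binding of probe to printed compounds measured as 667 nm fluorescence plus signal to noise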
[12] = probe aNOTCH3 binding on compound microarray – biochemical, small-molecule microarray, 635/667 nm fluorescence, primary screen (AID 1120); conditions: higher = more signal;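 note: probe is a biotin-tagged antibody raised against NOTCH3 rather than NOTCH3 protein; score merges spot fluorescence near 667 nm with spot signal to noise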
[13] = probe aNOTCH2 binding on compound microarray – biochemical, small-molecule microarray, 635/667 nm fluorescence, primary screen (AID 1121); conditions: higher = more signal;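 note: score merges feature fluorescence read at 667 nm with its signal to noise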
[14] = biological target: Carbonic anhydrase 2 (Homo sapiens) (UniProt P00918); assay: compounds binding carbonic anhydrase 2 – biochemical, small-molecule microarray, Alexa647-labelled CAII, profiling panel (AID 1122); conditions: CAII-A647 binding fluorescence, higher = more signal
[15] = COS7 lysate on small-molecule microarray, probe aHis, 635 nm (AID 1123); conditions: COS7 cell lysate, fluorescence, higher = more signal;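 note: z-score combines 667nm fluorescence intensity with signal-to-noise per printed compound spot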
[16] = probe aLAP1 signal on lysate-treated microarray – cell lysate, small-molecule microarray, COS7 lysate, primary screen (AID 1124); conditions: probe aLAP1, fluorescence, higher = more signal;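 note: lysate comes from COS7 cells expressing LAP1 and is applied at 0.3 µg/mL; score merges spot fluorescence near 667 nm with signal-to-noise over triplicate slides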
Sam68 (KHDRBS1) = assay: compounds binding KHDRBS1 protein – biochemical, small-molecule microarray, 635 nm fluorescence, primary screen (AID 1125); conditions: higher = more signal;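 note: score merges 667 nm channel intensity with signal to noise over triplicate slides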
[17] = system: Chordin-like protein 2 (CHRDL2); assay: compounds binding chordin-like 2 – biochemical, small-molecule microarray, 635 nm fluorescence, primary screen (AID 1126); conditions: fluorescence 635 nm, higher = more signal;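 note: printed compound slides probed with Chrdl2 protein at 4 µg/mL for 1 h at 4 C; score merges 667 nm emission intensity with signal to noise over three replicate slides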
[18] = biological target: Concanavalin-A (Canavalia ensiformis) (UniProt P02866); assay: compounds binding concanavalin A lectin – biochemical, small-molecule microarray, Alexa647 label, 635 nm, artefact control for SMM control protein annotation, primary screen (AID 1127); conditions: ConA-A647 binding fluorescence, higher = more signal;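 note: z combines 667 nm emission intensity with signal-to-noise across three replicate slides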
Concanavalin-A (Canavalia ensiformis), sequence (P02866 whole entry, looked up): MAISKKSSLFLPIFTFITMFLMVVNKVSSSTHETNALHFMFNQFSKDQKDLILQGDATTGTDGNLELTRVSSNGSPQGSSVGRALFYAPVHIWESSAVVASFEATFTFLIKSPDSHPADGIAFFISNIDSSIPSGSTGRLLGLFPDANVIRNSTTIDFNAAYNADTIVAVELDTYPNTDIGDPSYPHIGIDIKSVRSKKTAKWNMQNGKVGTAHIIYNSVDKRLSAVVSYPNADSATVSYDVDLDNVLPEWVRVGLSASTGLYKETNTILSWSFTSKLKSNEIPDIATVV

C=C(/C(=C/C[C@@H](OC(=O)c1ccncc1)c1ccccc1OCCO)c1cnc2ccccc2c1)C(C)C
composite z-score [1]: 1.4
z-score [2]: -4.46
composite z-score [3]: 0.935
composite z-score [4]: 0.273
composite z-score [5]: -0.531
composite z-score [6]: 0.0044
composite z-score [7]: -0.195
composite z-score [8]: 0.0588
composite z-score [9]: 1.23
composite z-score [10]: 3.08
composite z-score (Albumin (Bos taurus)): 0.635
composite Z-score [11]: 0.718 (inactive)
composite z-score [12]: 0.306
composite z-score [13]: 0.0002
composite z-score [14]: 0.935
composite z-score [15]: 1.5
composite z-score [16]: 0.497
composite z-score (Sam68 (KHDRBS1)): 1.3
composite z-score [17]: 1.45
composite z-score [18]: 1.19

CCCCC(O)C1C=CC2C(=O)N(Cc3ccccc3)C(=O)C2N1n1cnnc1 (stereo not given)
composite z-score [1]: 1.13
z-score [2]: -1.09
composite z-score [3]: 0.23
composite z-score [4]: 0.0285
composite z-score [5]: -0.163
composite z-score [6]: -0.0087
composite z-score [7]: 0.13
composite z-score [8]: -0.0351
composite z-score [9]: 0.208
composite z-score [10]: 0.274
composite z-score (Albumin (Bos taurus)): -0.0045
composite Z-score [11]: 0.406 (inactive)
composite z-score [12]: 0.0039
composite z-score [13]: -0.101
composite z-score [14]: 0.644
composite z-score [15]: 1.4
composite z-score [16]: 0.0713
composite z-score (Sam68 (KHDRBS1)): 1.01
composite z-score [17]: -0.0652
composite z-score [18]: 0.216

COCCOC(=O)N1C(=O)[C@@]2(c3cc(C#CC4(O)CCCCCC4)ccc31)[C@H](C(=O)NC[C@H](O)c1ccccc1)[C@H]1C(=O)O[C@H](c3ccccc3)[C@H](c3ccccc3)N1[C@@H]2c1ccc(OCCO)cc1
composite z-score [1]: 1.38
z-score [2]: -1.73
composite z-score [3]: 0.358
composite z-score [4]: 0.7
composite z-score [5]: 0.383
composite z-score [6]: -0.282
composite z-score [7]: -0.638
composite z-score [8]: 0.14
composite z-score [9]: 0.394
composite z-score [10]: 0.598
composite z-score (Albumin (Bos taurus)): 0.067
composite Z-score [11]: 0.244 (inactive)
composite z-score [12]: -0.0328
composite z-score [13]: -0.0995
composite z-score [14]: 0.495
composite z-score [15]: 1.23
composite z-score [16]: 0.217
composite z-score (Sam68 (KHDRBS1)): 1.3
composite z-score [17]: 0.223
composite z-score [18]: 1.13

CC1=C2[C@@H](CCc3ccccc3)OB(O)C[C@@H]2[C@@H]2C(=O)C=CC(=O)[C@@H]2C1
composite z-score [1]: 0.808
z-score [2]: -2.13
composite z-score [3]: 1.12
composite z-score [4]: 0.281
composite z-score [5]: -0.172
composite z-score [6]: 0.0101
composite z-score [7]: -0.214
composite z-score [8]: -0.375
composite z-score [9]: 0.464
composite z-score [10]: 1.2
composite z-score (Albumin (Bos taurus)): 0.393
composite Z-score [11]: 1.64 (inactive)
composite z-score [12]: -0.0677
composite z-score [13]: 0.0777
composite z-score [14]: 0.298
composite z-score [15]: -0.0088
composite z-score [16]: 0.0435
composite z-score (Sam68 (KHDRBS1)): 1.01
composite z-score [17]: 0.483
composite z-score [18]: 0.793

C=C(CCCC)/C(=C/C[C@@H](OC(=O)c1ccncc1)c1ccccc1OCCO)c1cc(C(=O)OC)ccc1OC
composite z-score [1]: 1.4
z-score [2]: -2.61
composite z-score [3]: 0.0979
composite z-score [4]: -0.154
composite z-score [5]: -0.351
composite z-score [6]: -0.0735
composite z-score [7]: -0.0626
composite z-score [8]: -0.518
composite z-score [9]: 0.603
composite z-score [10]: 1.93
composite z-score (Albumin (Bos taurus)): 0.865
composite Z-score [11]: -0.0662 (inactive)
composite z-score [12]: 0.125
composite z-score [13]: -0.0317
composite z-score [14]: 0.616
composite z-score [15]: 1.28
composite z-score [16]: 0.902
composite z-score (Sam68 (KHDRBS1)): 1.25
composite z-score [17]: -0.0027
composite z-score [18]: -0.251
